# Source: the supplement of paper PMC10037445
# Over roughly 2,900 compounds, “NF-kB SEAP reporter activity, fold change vs agonist alone” has its median near 0.99; the highest 2% begin near 2.6. This is one part of a sample in which the highest values are shown more often than they occur.
# Experiments:
# RAW-Dual [1] = assay: NF-kB SEAP reporter activity, fold change vs agonist alone; cytotoxicity flag (confluency mask): not cytotoxic; higher = enhanced NF-kB activity
# How it was run: (§1)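 After 50 nL of library stock was delivered by pin tool to RAW-Dual macrophages (50,000 cells/well, DMEM, 384-well plates), a PRR agonist was added 1 h later and the plates were kept at 37 °C, 5% CO2. Twenty hours later, IRF was read from supernatant by QuantiLuc luminescence and NF-κB by QuantiBlue absorbance at 620 nm. Reporter activity is stated as fold change over agonist-alone wells. Wells with IncuCyte confluency under 70% of agonist controls in both mask sets were counted as cytotoxic.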
# RAW-Dual [2] = assay: NF-kB SEAP reporter activity, fold change vs agonist alone; higher = enhanced NF-kB activity; conditions: cytotoxicity flag (confluency mask): not cytotoxic
# How it was run: as §1
# [3] = agonist: ODN 1826 (TLR9) 0.5 ug/mL
# [4] = agonist: Pam2CSK4 (TLR2/6) 0.1 ug/mL
# [5] = agonist: Pam3CSK4 (TLR2/1) 0.1 ug/mL
# [6] = library stock concentration (final ~1000-fold dilution): 10 mM, agonist: Imiquimod (TLR7) […]
# [7] = library stock concentration (final ~1000-fold dilution): 10 mM, agonist: MPLA (TLR4) […]
smiles,measurement,setting,value
CCOc1cc(C(CS(C)(=O)=O)N2C(=O)c3cccc(NC(C)=O)c3C2=O)ccc1OC (configuration not stated) (library stock concentration (final ~1000-fold dilution): 10 mM),NF-kB SEAP reporter activity,RAW-Dual [1]; agonist: LPS (TLR4) 0.1 ug/mL,1.59
same,NF-kB SEAP reporter activity,RAW-Dual [1]; [3],1.87
same,NF-kB SEAP reporter activity,RAW-Dual [1]; [4],1.47
same,NF-kB SEAP reporter activity,RAW-Dual [1]; [5],1.72
N=C(N)NCCCC(N)C(=O)NCC(=O)NC(CC(=O)O)C(=O)O (configuration not stated),NF-kB SEAP reporter activity,"RAW-Dual [2]; library stock concentration (final ~1000-fold dilution): 10 mM water, agonist: Imiquimod (TLR7) […]",0.924
same,NF-kB SEAP reporter activity,"RAW-Dual [2]; library stock concentration (final ~1000-fold dilution): 10 mM water, agonist: MPLA (TLR4) […]",1.06
N=C(N)NCCCC(N)C(=O)NCC(=O)NC(CC(=O)O)C(=O)O (configuration not stated) (library stock concentration (final ~1000-fold dilution): 10 mM water),NF-kB SEAP reporter activity,RAW-Dual [1]; agonist: LPS (TLR4) 0.1 ug/mL,1.41
same,NF-kB SEAP reporter activity,RAW-Dual [1]; [3],1.14
same,NF-kB SEAP reporter activity,RAW-Dual [1]; [4],1.2
same,NF-kB SEAP reporter activity,RAW-Dual [1]; [5],0.993
[O-][n+]1cccc(-c2nc3c(Cl)cccc3cc2C(Nc2ncnc3cccnc23)C(F)(F)F)c1 (configuration not stated) (library stock concentration (final ~1000-fold dilution): 10 mM),NF-kB SEAP reporter activity,RAW-Dual [1]; agonist: LPS (TLR4) 0.1 ug/mL,2.33
same,NF-kB SEAP reporter activity,RAW-Dual [1]; [3],1.3
same,NF-kB SEAP reporter activity,RAW-Dual [1]; [4],0.992
same,NF-kB SEAP reporter activity,RAW-Dual [1]; [5],1.38
[O-][n+]1cccc(-c2nc3c(Cl)cccc3cc2C(Nc2ncnc3cccnc23)C(F)(F)F)c1 (configuration not stated),NF-kB SEAP reporter activity,RAW-Dual [2]; [6],0.648
same,NF-kB SEAP reporter activity,RAW-Dual [2]; [7],1.56
CC(C)=CC(C)C[C@](C)(O[C@@H]1O[C@H](CO)[C@@H](O)[C@H](O)[C@H]1O)[C@H]1CC[C@]2(C)C3CCC4C(C)(C)C(O[C@@H]5O[C@H](CO)[C@@H](O)[C@H](O)[C@H]5O[C@@H]5O[C@H](CO)[C@@H](O)[C@H](O)[C@H]5O)CC[C@]4(C)C3C[C@H](O)[C@@H]12 (some centres not stated),NF-kB SEAP reporter activity,RAW-Dual [2]; [6],0.936
same,NF-kB SEAP reporter activity,RAW-Dual [2]; [7],1.05
CC(C)=CC(C)C[C@](C)(O[C@@H]1O[C@H](CO)[C@@H](O)[C@H](O)[C@H]1O)[C@H]1CC[C@]2(C)C3CCC4C(C)(C)C(O[C@@H]5O[C@H](CO)[C@@H](O)[C@H](O)[C@H]5O[C@@H]5O[C@H](CO)[C@@H](O)[C@H](O)[C@H]5O)CC[C@]4(C)C3C[C@H](O)[C@@H]12 (some centres not stated) (library stock concentration (final ~1000-fold dilution): 10 mM),NF-kB SEAP reporter activity,RAW-Dual [1]; agonist: LPS (TLR4) 0.1 ug/mL,1.18
same,NF-kB SEAP reporter activity,RAW-Dual [1]; [3],1.06
same,NF-kB SEAP reporter activity,RAW-Dual [1]; [4],1.04
same,NF-kB SEAP reporter activity,RAW-Dual [1]; [5],1.04
COc1cc(CCC(=O)CC(O)CCc2ccc(O)c(OC)c2)ccc1O (configuration not stated),NF-kB SEAP reporter activity,RAW-Dual [2]; [6],1.04
same,NF-kB SEAP reporter activity,RAW-Dual [2]; [7],1.1
COc1cc(CCC(=O)CC(O)CCc2ccc(O)c(OC)c2)ccc1O (configuration not stated) (library stock concentration (final ~1000-fold dilution): 10 mM),NF-kB SEAP reporter activity,RAW-Dual [1]; agonist: LPS (TLR4) 0.1 ug/mL,1.4
same,NF-kB SEAP reporter activity,RAW-Dual [1]; [3],1.07
same,NF-kB SEAP reporter activity,RAW-Dual [1]; [4],0.979
same,NF-kB SEAP reporter activity,RAW-Dual [1]; [5],1.25
COC(=O)C1=C(C)NC(C)=C(C(=O)OC2CCCN(Cc3ccccc3)C2)C1c1cccc([N+](=O)[O-])c1.Cl (configuration not stated),NF-kB SEAP reporter activity,RAW-Dual [2]; [6],0.718
same,NF-kB SEAP reporter activity,RAW-Dual [2]; [7],0.978
COC(=O)C1=C(C)NC(C)=C(C(=O)OC2CCCN(Cc3ccccc3)C2)C1c1cccc([N+](=O)[O-])c1.Cl (configuration not stated) (library stock concentration (final ~1000-fold dilution): 10 mM),NF-kB SEAP reporter activity,RAW-Dual [1]; agonist: LPS (TLR4) 0.1 ug/mL,1.22
same,NF-kB SEAP reporter activity,RAW-Dual [1]; [3],0.381
same,NF-kB SEAP reporter activity,RAW-Dual [1]; [4],0.365
same,NF-kB SEAP reporter activity,RAW-Dual [1]; [5],0.368
CN(C)CCOc1ccc(-c2nc(-c3ccncc3)c(-c3ccc4c(c3)CC/C4=N\O)[nH]2)cc1,NF-kB SEAP reporter activity,RAW-Dual [2]; [6],0.946
same,NF-kB SEAP reporter activity,RAW-Dual [2]; [7],1.02
OCCn1cc(-c2ccc3c(c2)CC/C3=N\O)c(-c2ccncc2)n1,NF-kB SEAP reporter activity,RAW-Dual [2]; [6],1.65
same,NF-kB SEAP reporter activity,RAW-Dual [2]; [7],1.57
CN(C)CCOc1ccc(-c2nc(-c3ccncc3)c(-c3ccc4c(c3)CC/C4=N\O)[nH]2)cc1 (library stock concentration (final ~1000-fold dilution): 10 mM),NF-kB SEAP reporter activity,RAW-Dual [1]; agonist: LPS (TLR4) 0.1 ug/mL,5
same,NF-kB SEAP reporter activity,RAW-Dual [1]; [3],0.964
same,NF-kB SEAP reporter activity,RAW-Dual [1]; [4],1.49
same,NF-kB SEAP reporter activity,RAW-Dual [1]; [5],0.882
